This is a sample that favours compounds with a hit; in the whole collection about 3.9% have one here.
BoNT F protease: inhibitors of Botulinum neurotoxin F light chain protease; 360,000 compounds, 0.22% hits; inhibition, % at 10 µM; Multiplex microsphere protease cleavage assay, flow cytometry; in the data active means inhibition above about 35%, passing the limit was not always enough; inconclusive means no clear call, values can overlap the other calls
SARS 3CLpro inh: SARS-CoV 3CLpro protease inhibition; P0C6X7; recombinant SARS-CoV 3CLpro, quenched FRET peptide cleavage; inhibition, % at 6 µM; 290,000 compounds, 0.14% hits; in the data active means inhibition above about 12%
Anthrax LF prot: inhibitors of Bacillus anthracis lethal factor protease | multiplex microsphere protease cleavage assay, LF | 360,000 compounds, 0.12% hits | inhibition, % at 10 µM | AID 588501 | P15917
BoNT A protease: inhibitors of Botulinum neurotoxin A light chain protease; multiplex microsphere protease substrate cleavage, flow cytometry; inhibition, % at 10 µM; 360,000 compounds, 0.17% hits
VHR inh abs: DUSP3 (human) phosphatase inhibition; recombinant VHR phosphatase, pNPP absorbance; AID 1654; inhibition, % at 13.3 µM; 290,000 compounds, 0.52% hits; in the data active means inhibition above about 50%
Target sequence (P51452 whole entry, looked up): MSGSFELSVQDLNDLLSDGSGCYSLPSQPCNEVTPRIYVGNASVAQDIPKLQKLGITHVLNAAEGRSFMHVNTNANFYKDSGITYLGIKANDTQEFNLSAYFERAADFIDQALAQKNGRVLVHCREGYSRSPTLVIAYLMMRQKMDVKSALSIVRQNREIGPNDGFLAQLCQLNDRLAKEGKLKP
Bead autofluor: counter-screen for toxin protease inhibitors: compound fluorescence; compound autofluorescence counterscreen, microsphere flow cytometry; stronger effect = higher value; fluorescence intensity (no concentration beside the values); 360,000 compounds, 3.1% hits; AID 624483; in the data active means fluorescence intensity above about 16000; inconclusive means no clear call, values can overlap the other calls
Numbers stand for hits; – = inactive; ? = inconclusive; · = no result shown. Unless noted, no stated cut-off is given here; in the data, active means inhibition above about 30%; inconclusive means no clear call, values can overlap the other calls; inactive means below that.

SMILES | BoNT F protease | SARS 3CLpro inh | Anthrax LF prot | BoNT A protease | VHR inh abs | Bead autofluor
CC(C)c1ccc(NC(=O)CCNC(=O)N2CC(=O)Nc3ccccc32)cc1 | – | – | – | – | 51 | –
CC1(C)CC(=O)C2=C(C1)N(c1ccc(F)cc1)C(=O)C2(O)C(F)(F)F (stereo not given) | – | – | – | – | – | 22420
CCOC(=O)Cn1nc(C)n(-c2ccc(C)cc2)c1=O | – | – | – | – | – | 22478
O=C(CCCn1c(=S)[nH]c2cc3c(cc2c1=O)OCO3)NCc1ccccc1Cl | – | – | – | – | – | –
COc1cc(C(C(=O)NC2CCCCC2)N(Cc2cccs2)C(=O)Cc2c[nH]c3ccccc23)cc(OC)c1OC (stereo not given) | – | – | – | – | – | 23578
O=C1CN(C(=O)COC(=O)Cc2ccsc2)c2ccccc2N1 | – | – | – | ? | – | 23072
CCOc1ccc(C(c2nnnn2C(C)(C)C)N2CCN(C(=O)c3ccco3)CC2)cc1 (stereo not given) | – | – | – | – | 59.1 | –
O=C(c1ccc(Cn2cc([N+](=O)[O-])cn2)o1)N1CCCCCC1 | – | – | – | – | – | –
CCOC(=O)Cc1[nH]nc2c1C(c1cccc(OC)c1OC)C(C#N)=C(N)O2 (stereo not given) | – | – | – | – | – | –
COc1ccc(CNCc2cc3c(cc2[N+](=O)[O-])OCO3)cc1 | ? | – | – | – | 53.0 | –
COc1ccc(N2CCN(C(=O)COC(=O)COc3cc(C)cc(C)c3)CC2)cc1 | ? | · | – | – | · | ?
CC1CCCC(C)N1C(=O)COc1ccc([N+](=O)[O-])cc1Cl (stereo not given) | – | – | – | – | – | –
O=c1c2ccccc2sn1-c1cc(S(=O)(=O)N2CCOCC2)ccc1N1CCOCC1 | – | – | – | 82.9 | – | –
Cc1ccc(-c2nnc(CSc3nnc(C)s3)o2)cc1 | – | – | – | – | – | 22331
Cc1ccc(-c2ccc(=O)n(Cc3cc(C)ccc3C)n2)cc1 | – | – | – | – | – | –
Cc1cccn2c(=O)c3cc(C(N)=S)c(=N)n(CCCOC(C)C)c3nc12 | – | – | – | 41.1 | – | –
CC(C)c1ccc(C2N3CC4([N+](=O)[O-])CN2CC([N+](=O)[O-])(C3)C4(C)C)cc1 (stereo not given) | – | – | – | – | – | –
Cc1ccc2cc(CN(CC(C)C)C(=O)C3CCCO3)c(=O)[nH]c2c1 (stereo not given) | – | – | – | – | – | –
CCOC(=O)N=S(N)(=O)c1ccccc1 (stereo not given) | – | – | – | – | – | 20787
O=[N+]([O-])CC(c1ccccc1)c1c[nH]c2ccccc12 (stereo not given) | ? | · | – | – | · | –
COc1ccc(NC(=O)CCNC(=O)N2CC(=O)Nc3ccccc32)cc1 | – | · | – | – | · | –
CN(Cc1ccccc1)c1ncnc2c1cnn2-c1ccccc1 | – | – | – | – | – | 22100
C/C(=N\NC(=O)CC(C)C)c1ccc(N2CCCCC2)cc1 | – | – | – | – | – | –
CCCC(=O)Nc1c(-c2cccs2)c(=O)c2ccccc2n1C | – | – | – | – | – | 21477
CC(C)c1ccc(N2C(=NC(=O)C3CC3)SC3CS(=O)(=O)CC32)cc1 (stereo not given) | – | – | – | – | – | –
SMILES | BoNT F protease | SARS 3CLpro inh | Anthrax LF prot | BoNT A protease | VHR inh abs | Bead autofluor
NC(Cc1ccc(F)cc1)c1csc(Nc2ccc(C(=O)c3ccccc3)cc2)n1 (stereo not given) | – | · | – | – | · | –
CC1(C)OC(=O)C(=NNc2ccccc2)C(=O)O1 | – | – | – | – | – | –
CCOc1ccc(NC(=O)c2ccco2)cc1 | – | – | – | ? | – | 24897
COC(=O)c1cccc(S(=O)(=O)N(Cc2ccco2)Cc2cc3ccc(OC)cc3[nH]c2=O)c1 | – | – | – | – | – | 24753
Cc1ccc(C2CC2c2n[nH]c(=S)n2-c2ccc(C)cc2)cc1 (stereo not given) | – | – | – | ? | – | 24709
COc1ccc(N(CC(=O)N2CCc3ccccc3C2)S(C)(=O)=O)cc1OC | – | – | – | – | – | 16881
CSc1ccc(/C=C/C(=O)c2c(O)cc(C)oc2=O)cc1 | 45.1 | – | – | – | – | –
O=C(Nc1ccc(S(=O)(=O)N2CCCC2)cc1)c1cnccn1 | – | – | – | – | – | –
CCc1ccc(OCC(=O)N2CCN(c3ccccn3)CC2)c(Br)c1 | – | – | – | – | – | –
C/C(CC(O)c1ccc2ccccc2n1)=N/O (stereo not given) | – | – | – | – | – | 20613
CCNC(=S)NNC(=O)c1csc(C)c1 | – | – | – | – | – | –
CN(C)c1ccc(CNn2cnnc2SCc2ccc(F)cc2)cc1 | – | – | – | – | – | –
Cc1cccc(C)c1NC(=O)Cn1nnc(-c2ccc(N3CCOCC3)cc2)n1 | – | – | – | – | – | 20925
Cc1cccc(C(=O)NNC(=O)c2cccc(C)c2)c1 | – | – | – | – | – | –
C=CCSc1ncccc1C(=O)O | – | – | – | – | – | 23263
CCn1cnc2c1c(=O)n(CC(=O)O)c(=O)n2Cc1ccccc1 | – | – | – | – | – | –
Cc1c(N=C/C=C2\N(C)c3ccccc3C2(C)C)c(=O)n(-c2ccccc2)n1C | – | – | – | – | – | –
CCOC(=O)c1sc(NC(=O)CN(CC(C)C)CC(C)C)c(C(=O)OCC)c1C | – | – | – | – | – | 22136
Cc1ccnc2nc(C(=O)OCC(=O)N(CC(C)C)C3CCS(=O)(=O)C3)nn12 (stereo not given) | – | · | – | – | · | –
COc1ccccc1/C=C/CN1CCOCC1 | – | – | – | – | – | 22191
CC(=O)Nc1ccc(NC(=O)CN(c2cccc(C(C)=O)c2)S(C)(=O)=O)cc1 | – | – | – | – | – | –
Cc1cccc(C(=O)Nc2cccc(S(=O)(=O)NCc3ccco3)c2)c1 | – | · | – | – | · | –
CC(C)NC(=O)c1cc(-n2cnnc2)ccc1Cl | – | – | – | – | – | 20045
Cc1ccccc1NS(=O)(=O)c1cc(C(=O)N2CCCC2)ccc1C | · | – | · | · | – | ·
COc1cccc(C(=O)OCC(=O)NC(C)CCc2ccccc2)c1O (stereo not given) | – | – | – | – | – | –
SMILES | BoNT F protease | SARS 3CLpro inh | Anthrax LF prot | BoNT A protease | VHR inh abs | Bead autofluor
CC(O)c1cccc(N=Cc2ccc3ccccc3c2O)c1 (stereo not given) | ? | – | 42 | – | – | –
COc1cc(C)ccc1OCC(=O)NC1CCCCCC1 | – | · | – | – | · | –
COc1ccc(OC)c(CCNC(=O)CS(=O)(=O)Cc2nc(-c3ccc(C)cc3)oc2C)c1 | – | – | – | – | – | 23969
CCCCCCC(=O)NNC(=O)CC(=O)Nc1ccccc1C(=O)O | – | – | – | – | – | –
COc1ccccc1OCC(=O)NCC1CCCCC1 | – | – | – | – | – | 23960
O=C(Nc1ccc(S(=O)(=O)N2CCN(Cc3ccccc3)CC2)cc1)c1cnccn1 | – | – | – | – | – | 16875
CCn1cc(C(=O)N2CC(C)CC(C)C2)c(=O)c2cc(S(=O)(=O)N3CCOCC3)ccc21 (stereo not given) | – | – | – | – | – | 24578
